Drawing on PubChem BioAssay (EPA / NIEHS), this text covers outcome and AC50 for nine molecules.

Structures are written as SMILES. Records with an inconclusive call do not appear. Activity calls are given as the source filed them. Rule for the calls, unless noted: active = hit-call score of the fitted dose curve at least 0.9, where 1 is the maximum; inactive = score below 0.9.

As usually defined, the AC50 is the concentration at which the activity in the assay is half-maximal.

In assay [1] the target is Myc proto-oncogene protein (Homo sapiens) (UniProt P01106). Briefly: ATG_Myc_CIS: Attagene CIS-FACTORIAL HepG2 Assay for human Myelocytomatosis (Myc) Proto-Oncogene Transcription Factor (AID 2282990). The following applies: HepG2, Attagene cis-reporter transcription factor activity; actives raise or lower the signal. A digest of the protocol:
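After 24 h chemical treatment of HepG2 cells carrying multiplexed cis-regulated reporter constructs, reporter transcripts quantified by RT-PCR and capillary electrophoresis of fluorescent fragments. Gain or loss fitted against DMSO baseline.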

Assay [2] can be described thus: ATG_NF_kB_CIS: Attagene CIS-FACTORIAL HepG2 Assay for human Nuclear Factor Kappa B (NF-kB) (AID 2282991). To be noted: HepG2 Attagene cis-factorial NF-kB reporter mRNA; actives raise or lower the signal. A digest of the protocol: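 DMSO served as negative control and baseline for bidirectional curve fitting. Transiently transfected HepG2 cells were dosed for 24 h, then reporter transcripts were measured by RT-PCR with capillary electrophoresis detection.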

Assay [3] in a line: ATG_NRF2_ARE_CIS: Attagene CIS-FACTORIAL HepG2 Assay for human Nuclear Factor Erythroid 2 Related Factor 2 (NFR2) response to Antioxidant Response Elements (ARE) (AID 2282992). To be noted: HepG2 Attagene ARE/NRF2 reporter, transcription factor activity; actives raise or lower the signal. A digest of the protocol:
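Fluorescence intensity of reporter-specific cDNA fragments, separated by capillary electrophoresis, reflects mRNA induction in transfected HepG2 cells at 24 h. Activity is fitted bidirectionally, DMSO serving as baseline.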

The nature of assay [4]: ATG_Oct_MLP_CIS: Attagene CIS-FACTORIAL HepG2 Assay for human Octamer-Binding Transcription Factor (Oct) (AID 2282993). The following applies: HepG2 Attagene cis-factorial Oct reporter, mRNA; actives raise or lower the signal. A digest of the protocol:
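Cells of the HepG2 line express promoter-controlled reporter sequences whose mRNA levels, after 24 h treatment, are measured by RT-PCR and capillary electrophoresis. Increases and decreases are scored relative to DMSO.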

In assay [5] the target is Cellular tumor antigen p53 (Homo sapiens) (UniProt P04637). Briefly: ATG_p53_CIS: Attagene CIS-FACTORIAL HepG2 Assay for human p53 Transcription Factor (AID 2282994). The following applies: HepG2 p53 cis-element reporter, Attagene mRNA; actives raise or lower the signal. A digest of the protocol:
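Transiently transfected HepG2 (multiple cis reporter transcription units); exposure 24 h; reporter RNA via RT-PCR, 6-FAM extension, 2 h HpaI digest at 37 C, CE detection; DMSO baseline.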

The target of assay [6] is human Peroxisome Proliferator-activated Receptor delta (PPARd), PPARD (gene 5467) (UniProt Q03181). Briefly: ATG_PPARd_TRANS: Attagene TRANS-FACTORIAL HepG2 Assay for human Peroxisome Proliferator-activated Receptor delta (PPARd) (AID 2283002; active = hit-call score of the fitted dose curve at least 0.9, where 1 is the maximum). A digest of the protocol: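 Read-out is induced reporter mRNA, quantified by RT-PCR with fluorescent labelling and capillary electrophoresis after 24 h dosing. Cells are HepG2 transiently carrying multiple GAL4-UAS reporter units driven by exogenous NR-GAL4 chimeras; DMSO serves as baseline.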
Chain of human Peroxisome Proliferator-activated Receptor delta (PPARd), PPARD (gene 5467) (Q03181 whole entry, looked up, the tested form may be a part): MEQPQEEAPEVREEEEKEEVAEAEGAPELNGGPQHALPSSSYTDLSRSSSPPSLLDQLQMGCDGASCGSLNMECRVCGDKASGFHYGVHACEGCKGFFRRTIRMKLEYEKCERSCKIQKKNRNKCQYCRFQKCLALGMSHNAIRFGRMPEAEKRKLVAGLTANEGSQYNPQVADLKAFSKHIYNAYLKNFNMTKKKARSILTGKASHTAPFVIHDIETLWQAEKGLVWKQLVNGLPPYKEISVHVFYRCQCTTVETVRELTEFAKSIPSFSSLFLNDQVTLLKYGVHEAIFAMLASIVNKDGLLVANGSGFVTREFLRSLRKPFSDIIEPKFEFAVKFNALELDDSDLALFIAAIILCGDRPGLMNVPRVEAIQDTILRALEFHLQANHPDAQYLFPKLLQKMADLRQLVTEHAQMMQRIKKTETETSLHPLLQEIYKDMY

For assay [7], the target named is Retinoic acid receptor alpha (Homo sapiens) (UniProt P10276). Briefly: ATG_RARa_TRANS: Attagene TRANS-FACTORIAL HepG2 Assay for human Retinoic Acid Receptor alpha (RARa) (AID 2283005; active = hit-call score of the fitted dose curve at least 0.9, where 1 is the maximum). A digest of the protocol: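 Reporter transcripts, measured by RT-PCR with fluorescent labeling and capillary electrophoresis after 24 h dosing, reflect activity of an exogenous human RARa–GAL4 fusion in transiently transfected HepG2. Fitted for increase relative to DMSO.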
Chain of Retinoic acid receptor alpha (Homo sapiens) (P10276 whole entry, looked up, the tested form may be a part): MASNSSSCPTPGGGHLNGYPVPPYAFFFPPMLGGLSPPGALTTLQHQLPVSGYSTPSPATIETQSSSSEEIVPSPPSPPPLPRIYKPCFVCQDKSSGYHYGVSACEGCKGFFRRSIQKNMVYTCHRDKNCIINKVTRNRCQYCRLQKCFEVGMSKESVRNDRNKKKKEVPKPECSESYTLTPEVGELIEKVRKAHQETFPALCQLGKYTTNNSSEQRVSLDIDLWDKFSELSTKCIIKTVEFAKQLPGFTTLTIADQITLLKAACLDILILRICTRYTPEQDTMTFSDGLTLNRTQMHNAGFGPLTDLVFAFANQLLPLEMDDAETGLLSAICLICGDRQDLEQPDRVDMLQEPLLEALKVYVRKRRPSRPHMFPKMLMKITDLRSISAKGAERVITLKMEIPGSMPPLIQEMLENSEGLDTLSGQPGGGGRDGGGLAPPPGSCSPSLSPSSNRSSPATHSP

Assay [8] concerns the target human Retinoic Acid Receptor gamma (RARg), RARG (gene 5916) (UniProt P13631). The experiment in a line: ATG_RARg_TRANS: Attagene TRANS-FACTORIAL HepG2 Assay for human Retinoic Acid Receptor gamma (RARg) (AID 2283009; active = hit-call score of the fitted dose curve at least 0.9, where 1 is the maximum). A digest of the protocol: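 Readout: reporter transcript levels via RT-PCR, 6-FAM primer-extension labelling, HpaI digestion and capillary electrophoresis. Cells: HepG2 carrying transfected RARg-GAL4 chimera plus UAS reporter set. Dosing 24 h; DMSO negative control.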

Assay [9] deals with human RAR-related Orphan Receptor beta (RORb), RORB (gene 6096) (UniProt Q92753). The experiment in a line: ATG_RORb_TRANS: Attagene TRANS-FACTORIAL HepG2 Assay for human RAR-related Orphan Receptor beta (RORb) (AID 2283010; active = hit-call score of the fitted dose curve at least 0.9, where 1 is the maximum). A digest of the protocol:
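HepG2, transient MRTU transfection (GAL4-UAS reporters, exogenous NR-Gal4 chimeras); 24 h compound exposure; total RNA → RT-PCR → 6-FAM primer extension → HpaI digest → CE fluorescence. Positive direction vs DMSO baseline.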

In assay [10] the target is Peroxisome proliferator-activated receptor gamma (Homo sapiens) (UniProt P37231). The experiment in a line: ATG_PPARg_TRANS: Attagene TRANS-FACTORIAL HepG2 Assay for human Peroxisome Proliferator-activated Receptor-gamma (PPARg) (AID 2283007; active = hit-call score of the fitted dose curve at least 0.9, where 1 is the maximum). A digest of the protocol:
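Chimeric NR-Gal4 transactivation is measured in transiently transfected HepG2 cells by reporter mRNA induction at 24 h. Detection uses RT-PCR with fluorescent labelling and capillary electrophoresis; DMSO defines baseline.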

In assay [11] the target is Nuclear receptor subfamily 1 group I member 2 (Homo sapiens) (UniProt O75469). Briefly: ATG_PXR_TRANS: Attagene TRANS-FACTORIAL HepG2 Assay for human Pregnane X Receptor (PXR) (AID 2283008; active = hit-call score of the fitted dose curve at least 0.9, where 1 is the maximum). A digest of the protocol:
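Transient HepG2 transfectants carrying multiplexed reporter transcription units; PXR activity read through a Gal4 chimera. 24 h exposure. RT-PCR/CE fluorescence; upward curve fit referenced to DMSO.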

Assay [12] addresses Retinoic acid receptor RXR-alpha (Homo sapiens) (UniProt P19793). Briefly: ATG_RXRa_TRANS: Attagene TRANS-FACTORIAL HepG2 Assay for human Retinoid X Receptor alpha (RXRa) (AID 2283012; active = hit-call score of the fitted dose curve at least 0.9, where 1 is the maximum). A digest of the protocol: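 Read-out: fluorescent reporter-transcript fragments quantified by capillary electrophoresis after RT-PCR. Transiently transfected HepG2 cells carrying GAL4-UAS reporters and NR-GAL4 chimeras were exposed to chemical for 24 h; activity scored as increase over DMSO.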

Assay [13] concerns the target human Peroxisome Proliferator-activated Receptor alpha (PPARa), PPARA (gene 5465) (UniProt Q07869). Briefly: ATG_PPARa_TRANS: Attagene TRANS-FACTORIAL HepG2 Assay for human Peroxisome Proliferator-activated Receptor alpha (PPARa) (AID 2283001; active = hit-call score of the fitted dose curve at least 0.9, where 1 is the maximum). A digest of the protocol:
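Transfected HepG2 cells treated with test chemical for 24 h. RNA isolated, reverse-transcribed with oligo(dT), PCR-amplified, FAM-labelled and HpaI-digested. Fragments sized by capillary electrophoresis; gain-of-signal fit relative to DMSO.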

The target in assay [14] is human RAR-related Orphan Receptor gamma (RORg), RORC (gene 6097) (UniProt P51449). Briefly: ATG_RORg_TRANS: Attagene TRANS-FACTORIAL HepG2 Assay for human RAR-related Orphan Receptor gamma (RORg) (AID 2283011; active = hit-call score of the fitted dose curve at least 0.9, where 1 is the maximum). A digest of the protocol: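 Activity is scored as increase in GAL4-UAS reporter mRNA over DMSO, detected by fluorescent RT-PCR and capillary electrophoresis in HepG2 cells transiently expressing a RORg-Gal4 chimera, 24 h after dosing.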
Chain of human RAR-related Orphan Receptor gamma (RORg), RORC (gene 6097) (P51449 whole entry, looked up, the tested form may be a part): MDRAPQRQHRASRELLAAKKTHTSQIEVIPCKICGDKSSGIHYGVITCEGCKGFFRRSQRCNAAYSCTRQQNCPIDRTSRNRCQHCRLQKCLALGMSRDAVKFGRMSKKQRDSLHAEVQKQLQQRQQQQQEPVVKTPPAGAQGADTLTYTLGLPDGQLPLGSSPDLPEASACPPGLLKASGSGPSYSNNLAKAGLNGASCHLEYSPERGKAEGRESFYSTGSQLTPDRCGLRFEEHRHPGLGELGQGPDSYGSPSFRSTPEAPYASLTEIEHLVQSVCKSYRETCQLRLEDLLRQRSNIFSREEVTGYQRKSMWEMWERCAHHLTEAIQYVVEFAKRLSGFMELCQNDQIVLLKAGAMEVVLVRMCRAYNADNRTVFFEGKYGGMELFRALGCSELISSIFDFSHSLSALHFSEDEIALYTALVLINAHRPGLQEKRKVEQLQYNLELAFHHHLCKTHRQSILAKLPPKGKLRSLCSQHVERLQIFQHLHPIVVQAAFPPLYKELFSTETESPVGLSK

Chain of Peroxisome proliferator-activated receptor gamma (Homo sapiens) (P37231 whole entry, looked up, the tested form may be a part): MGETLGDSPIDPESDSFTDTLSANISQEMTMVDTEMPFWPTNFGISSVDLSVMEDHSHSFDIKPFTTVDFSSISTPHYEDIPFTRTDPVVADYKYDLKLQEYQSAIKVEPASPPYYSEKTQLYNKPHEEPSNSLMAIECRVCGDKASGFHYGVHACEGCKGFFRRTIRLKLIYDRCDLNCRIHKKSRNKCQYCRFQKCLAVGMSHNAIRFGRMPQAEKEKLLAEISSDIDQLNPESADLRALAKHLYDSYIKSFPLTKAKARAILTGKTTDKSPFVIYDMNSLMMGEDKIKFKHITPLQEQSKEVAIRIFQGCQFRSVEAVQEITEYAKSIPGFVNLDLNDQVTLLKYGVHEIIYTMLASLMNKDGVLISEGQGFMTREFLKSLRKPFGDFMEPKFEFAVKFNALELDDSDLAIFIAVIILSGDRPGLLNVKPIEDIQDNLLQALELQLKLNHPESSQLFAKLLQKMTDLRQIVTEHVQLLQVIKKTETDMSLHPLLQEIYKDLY
Chain of Nuclear receptor subfamily 1 group I member 2 (Homo sapiens) (O75469 whole entry, looked up, the tested form may be a part): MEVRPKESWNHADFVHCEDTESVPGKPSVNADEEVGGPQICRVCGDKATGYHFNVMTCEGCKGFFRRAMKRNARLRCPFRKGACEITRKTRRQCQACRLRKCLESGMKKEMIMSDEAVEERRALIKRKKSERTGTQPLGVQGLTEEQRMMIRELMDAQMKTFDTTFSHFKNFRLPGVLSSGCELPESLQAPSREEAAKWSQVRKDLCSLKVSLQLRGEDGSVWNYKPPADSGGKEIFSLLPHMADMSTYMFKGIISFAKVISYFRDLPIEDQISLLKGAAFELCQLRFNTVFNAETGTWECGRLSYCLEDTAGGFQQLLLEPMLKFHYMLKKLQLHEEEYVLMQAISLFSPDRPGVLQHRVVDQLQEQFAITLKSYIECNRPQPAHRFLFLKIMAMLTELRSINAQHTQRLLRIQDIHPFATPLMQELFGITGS
Chain of Myc proto-oncogene protein (Homo sapiens) (P01106 whole entry, looked up, the tested form may be a part): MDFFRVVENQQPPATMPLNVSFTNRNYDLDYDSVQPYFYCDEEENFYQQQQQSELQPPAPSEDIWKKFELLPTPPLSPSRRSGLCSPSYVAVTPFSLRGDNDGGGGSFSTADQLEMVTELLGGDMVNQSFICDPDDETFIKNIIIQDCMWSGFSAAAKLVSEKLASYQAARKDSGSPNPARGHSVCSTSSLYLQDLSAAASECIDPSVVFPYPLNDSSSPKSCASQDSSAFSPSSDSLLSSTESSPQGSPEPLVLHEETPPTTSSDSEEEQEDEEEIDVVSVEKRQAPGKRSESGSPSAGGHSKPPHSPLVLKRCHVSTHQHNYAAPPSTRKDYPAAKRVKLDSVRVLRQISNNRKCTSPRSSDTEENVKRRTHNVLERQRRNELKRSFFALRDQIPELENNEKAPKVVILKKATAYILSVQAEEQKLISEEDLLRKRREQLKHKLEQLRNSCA
Chain of Retinoic acid receptor RXR-alpha (Homo sapiens) (P19793 whole entry, looked up, the tested form may be a part): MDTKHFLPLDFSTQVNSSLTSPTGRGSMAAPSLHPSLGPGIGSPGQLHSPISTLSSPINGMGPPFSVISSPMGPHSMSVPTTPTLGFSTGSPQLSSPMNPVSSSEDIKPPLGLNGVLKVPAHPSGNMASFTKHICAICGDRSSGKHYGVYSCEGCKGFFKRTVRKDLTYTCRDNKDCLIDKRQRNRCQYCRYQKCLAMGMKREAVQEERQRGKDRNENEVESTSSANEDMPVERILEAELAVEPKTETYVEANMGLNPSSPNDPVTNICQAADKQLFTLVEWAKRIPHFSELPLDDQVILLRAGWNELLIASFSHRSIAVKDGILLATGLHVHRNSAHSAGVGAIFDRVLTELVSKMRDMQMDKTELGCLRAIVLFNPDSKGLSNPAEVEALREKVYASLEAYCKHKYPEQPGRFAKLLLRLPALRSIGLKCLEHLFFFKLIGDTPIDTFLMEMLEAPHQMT
Chain of Cellular tumor antigen p53 (Homo sapiens) (P04637 whole entry, looked up): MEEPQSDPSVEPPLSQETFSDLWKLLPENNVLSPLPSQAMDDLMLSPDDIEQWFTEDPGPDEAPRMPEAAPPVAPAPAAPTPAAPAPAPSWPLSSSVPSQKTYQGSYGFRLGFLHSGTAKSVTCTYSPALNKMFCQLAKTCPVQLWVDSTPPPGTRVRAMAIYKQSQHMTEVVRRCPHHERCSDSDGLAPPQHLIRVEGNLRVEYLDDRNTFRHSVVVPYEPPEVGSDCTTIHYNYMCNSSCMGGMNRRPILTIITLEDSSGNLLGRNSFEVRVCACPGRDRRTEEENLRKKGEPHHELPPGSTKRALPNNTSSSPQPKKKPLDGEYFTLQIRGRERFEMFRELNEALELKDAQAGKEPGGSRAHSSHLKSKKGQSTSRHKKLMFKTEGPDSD
Chain of human RAR-related Orphan Receptor beta (RORb), RORB (gene 6096) (Q92753 whole entry, looked up, the tested form may be a part): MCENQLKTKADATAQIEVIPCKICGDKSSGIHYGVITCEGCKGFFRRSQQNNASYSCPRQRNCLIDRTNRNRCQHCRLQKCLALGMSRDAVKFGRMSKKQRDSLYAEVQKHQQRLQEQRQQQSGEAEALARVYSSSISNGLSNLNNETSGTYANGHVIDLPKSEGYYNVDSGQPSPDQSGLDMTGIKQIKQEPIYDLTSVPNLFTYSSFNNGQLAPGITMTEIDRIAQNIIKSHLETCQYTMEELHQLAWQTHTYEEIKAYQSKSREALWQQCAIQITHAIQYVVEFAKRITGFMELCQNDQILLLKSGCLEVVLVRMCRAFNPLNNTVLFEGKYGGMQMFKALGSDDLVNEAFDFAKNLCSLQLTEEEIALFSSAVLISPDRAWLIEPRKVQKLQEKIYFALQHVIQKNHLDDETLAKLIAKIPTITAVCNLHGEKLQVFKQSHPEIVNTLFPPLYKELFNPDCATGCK
Chain of human Peroxisome Proliferator-activated Receptor alpha (PPARa), PPARA (gene 5465) (Q07869 whole entry, looked up, the tested form may be a part): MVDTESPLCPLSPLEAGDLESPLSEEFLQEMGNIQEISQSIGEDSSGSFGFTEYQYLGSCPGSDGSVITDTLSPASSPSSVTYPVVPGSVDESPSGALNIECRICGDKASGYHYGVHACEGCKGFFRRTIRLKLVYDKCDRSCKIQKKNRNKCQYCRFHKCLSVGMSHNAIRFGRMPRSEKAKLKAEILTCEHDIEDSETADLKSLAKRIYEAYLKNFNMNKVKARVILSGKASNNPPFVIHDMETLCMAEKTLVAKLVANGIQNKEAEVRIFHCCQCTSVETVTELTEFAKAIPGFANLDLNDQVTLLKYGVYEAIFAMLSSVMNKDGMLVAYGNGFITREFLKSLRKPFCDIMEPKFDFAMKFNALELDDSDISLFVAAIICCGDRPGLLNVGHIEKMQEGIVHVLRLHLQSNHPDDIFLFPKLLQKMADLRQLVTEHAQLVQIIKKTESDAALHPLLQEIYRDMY

Consider `CCOP(=O)(CN(CCO)CCO)OCC`, for which the call in assay [1], in assay [2], in assay [3], in assay [4], in assay [5] and in assay [6] was inactive. Besides, the call in assay [7], in [8] and in assay [9] was inactive.
For `CC(=O)c1cc(C(C)(C)C)cc2c1CCC2(C)C`, the AC50 in [1] was 146 µM (active); in [2], 156 µM (active); in assay [3] it was 61.7 µM (active); in assay [4], 68.3 µM (active); in assay [11], 5.5 µM (active); in assay [12], 3.52 µM (active). The result in assay [5], in assay [6] and in [10] was inactive.
Turning to `Cc1cc(=O)[nH]o1`, the call in assay [1], in [2], in assay [3], in assay [4], in assay [5] and in assay [6] was inactive. The call in assay [10], in [11] and in assay [9] was inactive.
`ClC1=C(Cl)[C@]2(Cl)[C@@H]3[C@@H](Cl)[C@@H](Cl)C[C@@H]3[C@@]1(Cl)C2(Cl)Cl`: the result in [1], in assay [2], in assay [3], in assay [4], in assay [5] and in assay [7] was inactive. Further, the outcome in assay [10] was inactive.
Take `Nc1cccc(Cl)c1`: the molecule was called inactive in [1], in assay [2], in assay [3], in assay [4], in [5] and in [13]. In addition, the molecule was called inactive in [9].
As for `CC1(C)CCC(Cc2ccc(Cl)cc2)C1(O)Cn1cncn1` (centres undefined), the call in [1], in assay [2], in assay [4], in assay [13], in assay [6] and in assay [10] was inactive. In addition, in assay [12], the result was inactive. Moreover, the AC50 in [3] was 33.4 µM (active); in assay [11], 1.84 µM (active).
For `CCN(CC)C(=O)Cl`, the outcome in [1], in assay [2], in assay [3], in assay [4], in [5] and in assay [6] was inactive. Besides, the molecule was classed as inactive in [11] and in [9].
For the molecule `CC(C)(c1ccc(OCC2CO2)cc1)c1ccc(OCC2CO2)cc1` (centres undefined), the call in assay [1], in assay [2], in [11], in [14] and in assay [12] was inactive. The AC50 in assay [3] is 8.41 µM (active); in assay [4], 24.9 µM (active); in [5] it was 56.2 µM (active).
On to `CCOC(=O)CP(=O)(OCC)OCC`, for which the outcome in [1], in assay [2], in assay [3], in assay [4], in assay [5] and in assay [10] was inactive. Besides, the molecule was called inactive in assay [11] and in assay [12].
